Among all 220,000 compounds or so, about 2,400 (1.1%) were called active. The entries come from a sample that favours actives as a whole. Unmarked numbers belong to inactive results.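 How the source made its calls: active means inhibition above a per-campaign cutoff, the mean inhibition of all tested compounds plus 3 SD (cut at about 27% in these data); inactive means the rest.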
Assay: parental Ba/F3 cell viability inhibition, counter-screen for JAK2V617F inhibitor project, murine pro-B, CellTiter-Glo luminescence (AID 1486);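 further: 0% = DMSO wells and 100% = JAK Inhibitor I control wells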
Conditions: CellTiter-Glo ATP luminescence, at 5.6 µM, active compounds read high

| Compound | inhibition |
| --- | --- |
| O=C1CCCC(O)=C1C=NCCc1ccccc1 | 42.9% (active) |
| Cn1ncc2c(NNC(=O)Cc3cccc4ccccc34)ncnc21 | 6.49% |
| COC(=O)c1ccc(/C=N/N2C(C)CCCC2C)cc1 (centres undefined) | -0.91% |
| Cc1cc(=O)[nH]c(SCC(=O)Nc2ccc(Br)cc2)n1 | -7.26% |
| Cc1ccc2nc(C)cc(N/N=C/c3ccc(F)cc3)c2c1 | 8.42% |
| Cc1cc(N)n(-c2ccc(S(=O)(=O)N3CCCC3)cc2[N+](=O)[O-])n1 | 4.29% |
| COc1ccccc1NC1=NC(c2ccc(Cl)cc2)N=C(N)N1 (centres undefined) | 81.1% (active) |
| Cn1c(-c2ccc(F)cc2)cnc1SCC(=O)NNC(=O)Cc1ccccc1 | 1.6% |
| O=C1CC(c2ccccc2)CC(O)=C1C=NCCN1CCOCC1 (centres undefined) | 2.34% |
| Cc1cc(C)cc(OCC(=O)NNC(=O)CCN2C(=O)c3ccccc3C2=O)c1 | 5.47% |
| C/C(=N/Nc1nc(-c2ccccc2)c(CC(=O)O)s1)c1ccccc1 | 2.81% |
| CCCCCc1ccc(-c2ccc(OCC)cc2)nc1 | 3.47% |
| Cc1noc(C)c1COc1cccc(C(=O)Nc2cccnc2)c1 | 1% |
| COc1ccc(-c2cc(C(F)(F)F)nc(SCC(=O)Nc3ccc4c(c3)OCO4)n2)cc1OC | 6.51% |
| COc1ccc(C(=O)CN(C(=O)c2ccc(Cl)cc2)N2C(=O)c3ccccc3C2=O)cc1 | -0.72% |
| COc1cccc(C(=O)Nc2ccc(NC(=O)c3ccco3)cn2)c1 | -2.07% |
| Cc1ccc2cc(/C=N/NC(=O)[C@@H]3CCCN3)c(Cl)nc2c1 | 0.27% |
| CCOc1ccc(Br)cc1CSC(=N)N | 6.11% |
| COC(=O)c1cccc(NS(C)(=O)=O)c1 | -2.38% |
| Cc1ccc(-c2cc(=O)c3ccc(Cl)cc3[nH]2)cc1 | -0.93% |
| CCc1ccc(NC(=O)N2CCN(c3ccccc3)CC2)cc1 | 1.4% |
| Cc1ccc(CN2CCN(Cc3ccccc3-c3ccco3)CC2CCO)o1 (centres undefined) | 6.27% |

| Compound | inhibition |
| --- | --- |
| CCCC1=Nc2cc(C(=O)NCc3ccco3)ccc2Sc2ccccc21 | 80.2% (active) |
| N#Cc1ncc(C(F)(F)F)cc1Oc1cccnc1 | 3.06% |
| CCc1cc(CNC(=O)CC2C(=O)NCCN2Cc2ccccc2C(F)(F)F)on1 (centres undefined) | 2.77% |
| O=C(/C=C/c1ccc(Cl)c([N+](=O)[O-])c1)c1ccc(O)cc1 | 2.68% |
| COc1ccc(CCNC(=O)CC2SC(=Nc3cc(C)cc(C)c3)NC2=O)cc1OC (centres undefined) | 2.92% |
| COc1ccccc1NC1=NC2(CCCC2)N=C(N)N1 | 10.5% |
| Nc1ccc(C(=O)OCC(=O)NC2CCS(=O)(=O)C2)cc1[N+](=O)[O-] (centres undefined) | -1.89% |
| CCN1/C(=C/C(=S)Nc2ccccc2)Sc2ccccc21 | 0.08% |
| O=C(O)CCC(=O)Nc1nc2ccc([N+](=O)[O-])cc2s1 | 3.87% |
| CCOC(=O)c1ccc(NC(=S)N2CCCC2)cc1 | 0.86% |
| CCOn1c(SC(C)C)nc2ccccc2c1=O | 3.34% |
| COC(=O)C(C)NC(=O)COc1ccc2ccccc2c1 (centres undefined) | 1.41% |
| COc1ccc(C(=O)C[n+]2ccc(C)cc2)cc1 | 2.06% |
| Cc1cc(C)n(-c2nc(C(F)(F)F)nc3ccccc23)n1 | 7.14% |
| CCN1/C(=C/c2ccc3ccc(C)cc3[n+]2CC)Sc2ccccc21 | 87.6% (active) |
| Fc1ccc(NC(=S)N2CCc3[nH]c4ccccc4c3C2)cc1 | 35% (active) |
| COc1ccc(-n2c(SCC(=O)NCc3ccco3)nnc2-c2c[nH]c3ccccc23)cc1 | 7.39% |
| C[C@@H](C(=O)N1CCNCC1)n1cc(CCC(=O)O)nn1 | -3.7% |
| O=C(CNS(=O)(=O)c1ccccc1)NCC(=O)OCc1ccccc1F | 8.12% |
| Cc1ccc(-c2cnc(NC(=O)CCC(=O)N(C)Cc3ccccc3)n2C)cc1 | 62.4% (active) |
| CC1CCN(C(=O)c2ccc(S(=O)(=O)Cc3cc(F)ccc3F)c([N+](=O)[O-])c2)CC1 | 2.51% |
| CCCCCn1c(=O)c(C(=O)OCC)c(Cl)c2ccccc21 | -3.36% |

| Compound | inhibition |
| --- | --- |
| CCN(CC)c1ccc(NC(=O)c2ccc(Cl)nc2)cc1 | 72.5% (active) |
| COc1cc(OC)cc(C(=O)N[C@H](C(=O)Nc2nc3ccccc3[nH]2)C(C)C)c1 | 16.4% |
| Cc1cc(CNC(=O)c2cccc([N+](=O)[O-])c2)c2ccccc2n1 | -2.87% |
| CCCCCCCC(=O)OC(CN1CCCCCC1)CN1CCCC1=O (centres undefined) | 2.21% |
| CCn1c2ccccc2c2cc(NC(=O)CNC)ccc21 | 3.93% |
| CCOc1ccc(N2C(=O)CN(c3cccc4ccccc34)C2=S)cc1 | 80.4% (active) |
| Cc1ccc(C)c(NC(=O)c2ccc(OC(=O)c3ccco3)cc2)c1 | 5.55% |
| CC(C)c1cc(CN2CCOCC2)cc(C(C)C)c1O | -1.01% |
| COC(=O)[C@H](Cc1ccccc1)NC(=O)[C@@H]1C[C@H]1[C@@H](NC(=O)OCc1ccccc1)c1ccccc1 | 1.6% |
| CN(Cc1cccnc1)C(=O)c1cc(COc2ccc3ncccc3c2)on1 | 84.6% (active) |
| O=c1cc(-c2ccccc2)[nH]c2cc(F)ccc12 | 72.4% (active) |
| Cc1ccc(OCC(=O)N/N=C\c2ccco2)c(C)c1 | -2.78% |
| O=C(c1cncc(Br)c1)N1CCN(c2ccc([N+](=O)[O-])cc2)CC1 | 6.79% |
| CCCOc1ccc(NC(=O)C2OC3OC(C)(C)OC3C3OC(C)(C)OC23)cc1 (centres undefined) | 4.19% |
| COc1cc(OC)c(OC)cc1/C=N/Nc1ncnc2c1[nH]c1ccc(C)cc12 | -0.75% |
| CC(=O)NC(=S)Nc1ccc(NC(=S)NC(=O)c2ccc([N+](=O)[O-])cc2)cc1 | -2.36% |
| CCCC(=O)Nc1nc2ccc(NC(=O)c3c(F)c(F)c(OC)c(F)c3F)cc2s1 | 83.3% (active) |
| O=C(Nc1nc2ccc([N+](=O)[O-])cc2s1)c1ccncc1 | -4.75% |
| Fc1ccc2[nH]c3c(N4CCN(Cc5ccc6c(c5)OCO6)CC4)ncnc3c2c1 | 43.4% (active) |
| Nc1ccc(Oc2ccc(Cl)cc2)cc1 | 9.91% |
